PubChem BioAssay AID1159580 (chemical genetic matrix, 2015)
Out of some 5,500 compounds screened, about 2,000 (36%) were called active. Another 18% or so got no clear call; they are omitted. Rule as the data show it: active = normalized growth mostly below about 0.91 (no sharp cut-off); inconclusive = no clear call, values can overlap the other calls; inactive = mostly above about 0.92. The list shows a part of the results.

Assay: chemical genetic growth profiling, strain panel (AID 1159580);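 also: tested at 20 µM; growth read once vehicle control cultures reached saturation at 30 °C; 1 = growth at the plate median or of vehicle wells; lower values mean less growth of the strain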
Conditions: growth OD

Measured: normalized growth

COc1cc([C@@H]2c3cc4c(cc3[C@H](O)[C@H]3COC(=O)[C@@H]23)OCO4)cc(OC)c1OC
inactive: S. cerevisiae deletion strains, locus YKL009W, strain mrt4, stronger effect = lower value 1 | S. cerevisiae deletion strains, locus YKL068W, stronger effect = lower value 0.977 | S. cerevisiae deletion strains, locus YKL085W, strain MDH1 (second series), stronger effect = lower value 1 | S. cerevisiae deletion strains, locus YKL085W, strain MDH1, stronger effect = lower value 1 | S. cerevisiae deletion strains, locus YKL160W, strain elf1, stronger effect = lower value 1.02 | S. cerevisiae deletion strains, locus YKR001C, strain vps1, stronger effect = lower value 0.978 | S. cerevisiae deletion strains, locus YKR026C, strain gcn3, stronger effect = lower value 1.02 | S. cerevisiae deletion strains, locus YKR091W, strain srl3, stronger effect = lower value 1.02 | S. cerevisiae deletion strains, locus YLL001W, strain dnm1, stronger effect = lower value 1.01 | S. cerevisiae deletion strains, locus YLL026W, stronger effect = lower value 1.01 | S. cerevisiae deletion strains, locus YLL041C, strain sdh2, stronger effect = lower value 1.02 | S. cerevisiae deletion strains, locus YLR027C, strain aat2, stronger effect = lower value 1.03 | S. cerevisiae deletion strains, locus YLR039C, strain RIC1, stronger effect = lower value 0.996 | S. cerevisiae deletion strains, locus YLR058C, strain SHM2, stronger effect = lower value 1.01 | S. cerevisiae deletion strains, locus YLR102C, strain apc9, stronger effect = lower value 0.984 | S. cerevisiae deletion strains, locus YLR113W, strain HOG1, stronger effect = lower value 0.997 | S. cerevisiae deletion strains, locus YLR221C, strain rsa3, stronger effect = lower value 0.999 | S. cerevisiae deletion strains, locus YLR258W, strain gsy2, stronger effect = lower value 1.02 | S. cerevisiae deletion strains, locus YLR262C, strain YPT6 (second series), stronger effect = lower value 1.04 | S. cerevisiae deletion strains, locus YLR262C, strain YPT6, stronger effect = lower value 0.991 | S. cerevisiae deletion strains, locus YLR268W, strain sec22, stronger effect = lower value 0.971 | S. cerevisiae deletion strains, locus YLR320W, strain mms22, stronger effect = lower value 1.01 | S. cerevisiae deletion strains, locus YLR330W, strain CHS5, stronger effect = lower value 0.998 | S. cerevisiae deletion strains, locus YLR342W, strain FKS1 (second series), stronger effect = lower value 1.02 | S. cerevisiae deletion strains, locus YLR342W, strain FKS1, stronger effect = lower value 1.02 | S. cerevisiae deletion strains, locus YLR357W, strain rsc2, stronger effect = lower value 1.02 | S. cerevisiae deletion strains, locus YLR370C, strain arc18, stronger effect = lower value 1.03 | S. cerevisiae deletion strains, locus YLR371W, strain rom2, stronger effect = lower value 0.972 | S. cerevisiae deletion strains, locus YLR384C, strain iki3, stronger effect = lower value 1.02 | S. cerevisiae deletion strains, locus YLR418C, strain cdc73, stronger effect = lower value 1.05 | S. cerevisiae deletion strains, locus YML016C, strain PPZ1, stronger effect = lower value 0.997 | S. cerevisiae deletion strains, locus YML032C, strain rad52, stronger effect = lower value 1.02 | S. cerevisiae deletion strains, locus YML120C, strain ndi1, stronger effect = lower value 1.01 | S. cerevisiae deletion strains, locus YML124C, strain tub3, stronger effect = lower value 0.993 | S. cerevisiae deletion strains, locus YMR058W, strain fet3, stronger effect = lower value 1.02 | S. cerevisiae deletion strains, locus YMR078C, strain ctf18, stronger effect = lower value 0.991 | S. cerevisiae deletion strains, locus YMR125W, strain sto1, stronger effect = lower value 1.02 | S. cerevisiae deletion strains, locus YMR129W, stronger effect = lower value 1.02 | S. cerevisiae deletion strains, locus YMR205C, strain PFK2, stronger effect = lower value 1.02 | S. cerevisiae deletion strains, locus YMR223W, strain ubp8, stronger effect = lower value 1.01 | S. cerevisiae deletion strains, locus YMR231W, strain pep5, stronger effect = lower value 1.03 | S. cerevisiae deletion strains, locus YMR263W, strain SAP30, stronger effect = lower value 1.01 | S. cerevisiae deletion strains, locus YMR307W, strain GAS1, stronger effect = lower value 1.05 | S. cerevisiae deletion strains, locus YNL067W, strain RPL9B, stronger effect = lower value 1.01 | S. cerevisiae deletion strains, locus YNL071W, strain lat1, stronger effect = lower value 1.02 | S. cerevisiae deletion strains, locus YNL153C, strain GIM3, stronger effect = lower value 1.03 | S. cerevisiae deletion strains, locus YNL183C, strain NPR1, stronger effect = lower value 0.904 | S. cerevisiae deletion strains, locus YNL209W, strain ssb2, stronger effect = lower value 1.01 | S. cerevisiae deletion strains, locus YNL233W, strain BNI4, stronger effect = lower value 1.01 | S. cerevisiae deletion strains, locus YNL248C, strain rpa49, stronger effect = lower value 1.01 | S. cerevisiae deletion strains, locus YNL250W, strain rad50, stronger effect = lower value 0.95 | S. cerevisiae deletion strains, locus YNL271C, strain bni1, stronger effect = lower value 0.993 | S. cerevisiae deletion strains, locus YNL298W, strain CLA4, stronger effect = lower value 0.997 | S. cerevisiae deletion strains, locus YNL307C, strain MCK1, stronger effect = lower value 0.992 | S. cerevisiae deletion strains, locus YNL322C, strain KRE1 (second series), stronger effect = lower value 1.01 | S. cerevisiae deletion strains, locus YNL322C, strain KRE1, stronger effect = lower value 1 | S. cerevisiae deletion strains, locus YNR049C, strain mso1, stronger effect = lower value 1.02 | S. cerevisiae deletion strains, locus YNR052C, strain pop2, stronger effect = lower value 1.01 | S. cerevisiae deletion strains, locus YOL012C, strain htz1 0.992 | S. cerevisiae deletion strains, locus YOL147C, strain pex11, stronger effect = lower value 0.993 | S. cerevisiae deletion strains, locus YOR001W, strain rrp6, stronger effect = lower value 1.04 | S. cerevisiae deletion strains, locus YOR061W, strain CKA2, stronger effect = lower value 1 | S. cerevisiae deletion strains, locus YOR069W, strain VPS5, stronger effect = lower value 0.991 | S. cerevisiae deletion strains, locus YOR070C, strain gyp1, stronger effect = lower value 1.02 | S. cerevisiae deletion strains, locus YOR080W, strain dia2, stronger effect = lower value 1.03 | S. cerevisiae deletion strains, locus YOR083W, strain WHI5, stronger effect = lower value 1.02 | S. cerevisiae deletion strains, locus YOR106W, strain vam3, stronger effect = lower value 1.04 | S. cerevisiae deletion strains, locus YOR136W, strain idh2, stronger effect = lower value 0.98 | S. cerevisiae deletion strains, locus YOR144C, strain elg1, stronger effect = lower value 1 | S. cerevisiae deletion strains, locus YOR184W, strain ser1, stronger effect = lower value 0.999 | S. cerevisiae deletion strains, locus YOR231W, strain MKK1, stronger effect = lower value 0.996 | S. cerevisiae deletion strains, locus YOR265W, strain rbl2, stronger effect = lower value 1.02 | S. cerevisiae deletion strains, locus YOR270C, strain vph1, stronger effect = lower value 1.03 | S. cerevisiae deletion strains, locus YOR290C, strain snf2, stronger effect = lower value 1.01 | S. cerevisiae deletion strains, locus YOR316C, strain cot1, stronger effect = lower value 0.995 | S. cerevisiae deletion strains, locus YPL051W, strain arl3, stronger effect = lower value 1.02 | S. cerevisiae deletion strains, locus YPL055C, strain LGE1, stronger effect = lower value 1.02 | S. cerevisiae deletion strains, locus YPL078C, strain atp4, stronger effect = lower value 1.02 | S. cerevisiae deletion strains, locus YPL106C, strain sse1, stronger effect = lower value 1 | S. cerevisiae deletion strains, locus YPL240C, strain hsp82, stronger effect = lower value 1.02 | S. cerevisiae deletion strains, locus YPL241C, strain CIN2, stronger effect = lower value 1 | S. cerevisiae deletion strains, locus YPL256C, strain CLN2, stronger effect = lower value 0.967 | S. cerevisiae deletion strains, locus YPR119W, strain clb2, stronger effect = lower value 0.986 | S. cerevisiae deletion strains, locus YPR141C, strain kar3, stronger effect = lower value 0.988 | S. cerevisiae deletion strains, locus YPR163C, strain tif3, stronger effect = lower value 0.996 | S. cerevisiae deletion strains, locus YPR167C, strain met16, stronger effect = lower value 0.989 | S. cerevisiae deletion strains, strain wtn01, stronger effect = lower value 0.945 | S. cerevisiae strains, strain wild type, stronger effect = lower value 1.02
